Experimental data from PMC7862700, “An all-to-all approach to the identification of sequence-specific readers for epigenetic DNA modifications on cytosine”.

Assays:
Assay in all cases: DAPPL (digital affinity profiling via proximity ligation, sequencing); 10 mM Tris-HCl pH 7.5, 50 mM NaCl, 1 mM DTT, 4% glycerol, room temperature, 30 min; GST-TFs on glutathione beads, 16-mer random dsDNA library, 0.1% formaldehyde crosslink after washing; high values mean tight binding
FLI1 = target: T1, FLI1 (Homo sapiens, UniProt Q01543 1-452); settings: protein: recombinant; tags: N-terminal GST; dsDNA, one strand shown
T1 sequence: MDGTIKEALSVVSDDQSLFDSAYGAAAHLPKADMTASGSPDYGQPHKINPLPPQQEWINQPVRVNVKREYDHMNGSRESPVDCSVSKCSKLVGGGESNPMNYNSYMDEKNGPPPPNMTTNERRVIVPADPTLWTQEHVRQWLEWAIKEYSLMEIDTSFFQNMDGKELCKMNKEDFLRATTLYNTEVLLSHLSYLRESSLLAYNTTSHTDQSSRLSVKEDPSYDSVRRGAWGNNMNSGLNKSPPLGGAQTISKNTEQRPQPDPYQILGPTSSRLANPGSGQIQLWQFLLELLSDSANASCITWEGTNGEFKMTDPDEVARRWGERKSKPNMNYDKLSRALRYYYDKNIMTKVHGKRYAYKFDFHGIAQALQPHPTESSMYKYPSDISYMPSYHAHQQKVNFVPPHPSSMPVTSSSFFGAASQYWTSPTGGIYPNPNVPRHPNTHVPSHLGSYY
How it was run: (§1)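 Each value of binding signal is a hexamer's read frequency for a factor divided by the same hexamer's frequency in the tag-only sample. Barcoded, bead-captured GST fusions of human transcription factors made in yeast were pooled with that sample and incubated with 200 nmole of a random double-stranded 16-mer DNA library in Tris/NaCl/DTT/glycerol buffer at room temperature for 30 min. Washing, 0.1% formaldehyde crosslinking, proximity ligation, PCR and Illumina NextSeq500 sequencing followed.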

ELK1 = target: T2, ELK1 (Homo sapiens, UniProt P19419 1-428); settings: protein: recombinant; tags: N-terminal GST; dsDNA, one strand shown
T2 sequence: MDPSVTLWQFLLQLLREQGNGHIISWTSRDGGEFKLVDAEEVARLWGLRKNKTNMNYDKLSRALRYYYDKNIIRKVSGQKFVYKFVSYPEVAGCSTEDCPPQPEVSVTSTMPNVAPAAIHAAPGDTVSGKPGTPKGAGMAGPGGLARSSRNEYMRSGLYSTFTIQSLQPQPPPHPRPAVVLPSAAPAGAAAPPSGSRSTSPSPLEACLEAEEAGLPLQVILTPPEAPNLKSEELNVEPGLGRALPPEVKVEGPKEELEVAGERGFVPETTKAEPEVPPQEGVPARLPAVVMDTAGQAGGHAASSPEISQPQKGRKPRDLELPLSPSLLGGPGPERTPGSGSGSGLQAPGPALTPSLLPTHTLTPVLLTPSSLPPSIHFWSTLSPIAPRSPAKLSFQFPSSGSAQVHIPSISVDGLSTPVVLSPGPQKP
How it was run: as §1

GABPA = target: T3, GABPA (Homo sapiens, UniProt Q06546 1-454); settings: protein: recombinant; tags: N-terminal GST; dsDNA, one strand shown
T3 sequence: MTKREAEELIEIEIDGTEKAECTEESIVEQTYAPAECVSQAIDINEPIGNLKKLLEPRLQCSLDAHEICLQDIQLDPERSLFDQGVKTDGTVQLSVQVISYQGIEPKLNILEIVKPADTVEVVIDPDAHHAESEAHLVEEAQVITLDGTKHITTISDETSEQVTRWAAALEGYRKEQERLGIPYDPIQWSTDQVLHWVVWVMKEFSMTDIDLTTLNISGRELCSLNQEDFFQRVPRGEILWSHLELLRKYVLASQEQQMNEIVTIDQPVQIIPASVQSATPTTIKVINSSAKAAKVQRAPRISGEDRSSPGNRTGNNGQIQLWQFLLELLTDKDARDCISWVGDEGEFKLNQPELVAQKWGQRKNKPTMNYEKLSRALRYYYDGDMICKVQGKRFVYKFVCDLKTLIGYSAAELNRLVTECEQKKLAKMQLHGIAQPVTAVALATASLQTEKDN
How it was run: as §1

ERG = target: T4, ERG (Homo sapiens, UniProt P11308 1-479); settings: protein: recombinant; tags: N-terminal GST; dsDNA, one strand shown
T4 sequence: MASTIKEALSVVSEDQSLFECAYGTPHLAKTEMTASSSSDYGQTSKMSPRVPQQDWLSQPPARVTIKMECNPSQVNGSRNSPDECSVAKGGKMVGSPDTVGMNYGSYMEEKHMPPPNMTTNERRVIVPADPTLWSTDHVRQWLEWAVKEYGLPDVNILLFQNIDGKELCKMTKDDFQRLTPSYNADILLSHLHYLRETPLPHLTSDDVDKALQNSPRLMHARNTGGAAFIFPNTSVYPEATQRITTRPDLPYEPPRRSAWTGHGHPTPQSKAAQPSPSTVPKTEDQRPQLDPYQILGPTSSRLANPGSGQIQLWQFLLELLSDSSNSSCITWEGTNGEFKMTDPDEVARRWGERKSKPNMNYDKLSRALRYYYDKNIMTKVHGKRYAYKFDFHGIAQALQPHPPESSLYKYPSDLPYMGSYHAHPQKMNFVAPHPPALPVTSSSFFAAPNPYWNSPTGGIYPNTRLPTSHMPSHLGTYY
How it was run: as §1

ELF1 = ELF1 (Homo sapiens, UniProt P32519 1-619); settings: protein: recombinant; tags: N-terminal GST; dsDNA, one strand shown
How it was run: as §1

EHF = target: T5, EHF (Homo sapiens, UniProt Q9NZC4 1-300); settings: protein: recombinant; tags: N-terminal GST; dsDNA, one strand shown
T5 sequence: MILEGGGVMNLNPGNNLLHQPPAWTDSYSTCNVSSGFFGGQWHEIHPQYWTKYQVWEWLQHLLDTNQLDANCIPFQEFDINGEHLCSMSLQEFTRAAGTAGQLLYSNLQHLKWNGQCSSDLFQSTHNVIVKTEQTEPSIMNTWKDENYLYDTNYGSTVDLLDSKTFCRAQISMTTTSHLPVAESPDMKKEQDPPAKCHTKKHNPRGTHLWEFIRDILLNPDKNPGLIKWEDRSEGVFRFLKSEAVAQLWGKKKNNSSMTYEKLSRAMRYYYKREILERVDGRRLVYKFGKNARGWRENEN
How it was run: as §1

SPI1 = SPI1 (Homo sapiens, UniProt P17947 1-270); settings: protein: recombinant; tags: N-terminal GST; dsDNA, one strand shown
How it was run: as §1

SPIB = SPIB (Homo sapiens, UniProt Q01892 1-262); settings: protein: recombinant; tags: N-terminal GST; dsDNA, one strand shown
How it was run: as §1

ELK3 = target: T6, ELK3 (Homo sapiens, UniProt P41970 1-407); settings: protein: recombinant; tags: N-terminal GST; dsDNA, one strand shown
T6 sequence: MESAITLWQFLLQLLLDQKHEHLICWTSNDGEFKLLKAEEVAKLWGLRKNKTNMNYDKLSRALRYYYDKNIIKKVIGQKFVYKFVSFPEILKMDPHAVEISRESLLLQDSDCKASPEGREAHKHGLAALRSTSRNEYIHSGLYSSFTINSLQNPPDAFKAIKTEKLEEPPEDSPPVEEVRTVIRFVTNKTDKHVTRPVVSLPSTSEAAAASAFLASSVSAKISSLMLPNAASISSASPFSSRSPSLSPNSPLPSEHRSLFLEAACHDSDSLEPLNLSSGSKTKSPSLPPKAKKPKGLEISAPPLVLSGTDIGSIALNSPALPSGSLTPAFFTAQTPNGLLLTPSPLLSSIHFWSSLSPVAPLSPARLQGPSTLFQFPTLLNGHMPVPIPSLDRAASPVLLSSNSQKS
How it was run: as §1

FEV = target: T7, FEV (Homo sapiens, UniProt Q99581 1-238); settings: protein: recombinant; tags: N-terminal GST; dsDNA, one strand shown
T7 sequence: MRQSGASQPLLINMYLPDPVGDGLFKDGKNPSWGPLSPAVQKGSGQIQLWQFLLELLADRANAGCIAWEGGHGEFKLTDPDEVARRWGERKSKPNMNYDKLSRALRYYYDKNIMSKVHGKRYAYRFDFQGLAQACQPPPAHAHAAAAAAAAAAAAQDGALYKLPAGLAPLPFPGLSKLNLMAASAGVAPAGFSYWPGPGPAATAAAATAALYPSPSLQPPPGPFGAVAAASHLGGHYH
How it was run: as §1

ETV5 = ETV5 (Homo sapiens, UniProt P41161 1-510); settings: protein: recombinant; tags: N-terminal GST; dsDNA, one strand shown
How it was run: as §1

HSF1 = HSF1 (Homo sapiens, UniProt Q00613 1-529); settings: protein: recombinant; tags: N-terminal GST; chain copies: 3; dsDNA, one strand shown
How it was run: as §1

SPIC = target: T8, SPIC (Homo sapiens, UniProt Q8N5J4 1-248); settings: protein: recombinant; tags: N-terminal GST; dsDNA, one strand shown
T8 sequence: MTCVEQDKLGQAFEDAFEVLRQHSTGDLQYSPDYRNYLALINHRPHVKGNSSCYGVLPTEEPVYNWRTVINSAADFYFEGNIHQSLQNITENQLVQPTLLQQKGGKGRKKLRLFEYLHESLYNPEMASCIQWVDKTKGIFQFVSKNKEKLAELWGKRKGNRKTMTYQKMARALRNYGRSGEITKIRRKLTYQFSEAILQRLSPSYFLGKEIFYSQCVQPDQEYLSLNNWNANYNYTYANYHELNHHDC
How it was run: as §1

ELF4 = ELF4 (Homo sapiens, UniProt Q99607 1-663); settings: protein: recombinant; tags: N-terminal GST; dsDNA, one strand shown
How it was run: as §1

ELK4 = target: T9, ELK4 (Homo sapiens, UniProt P28324-2 1-405); settings: protein: recombinant; tags: N-terminal GST; dsDNA, one strand shown
T9 sequence: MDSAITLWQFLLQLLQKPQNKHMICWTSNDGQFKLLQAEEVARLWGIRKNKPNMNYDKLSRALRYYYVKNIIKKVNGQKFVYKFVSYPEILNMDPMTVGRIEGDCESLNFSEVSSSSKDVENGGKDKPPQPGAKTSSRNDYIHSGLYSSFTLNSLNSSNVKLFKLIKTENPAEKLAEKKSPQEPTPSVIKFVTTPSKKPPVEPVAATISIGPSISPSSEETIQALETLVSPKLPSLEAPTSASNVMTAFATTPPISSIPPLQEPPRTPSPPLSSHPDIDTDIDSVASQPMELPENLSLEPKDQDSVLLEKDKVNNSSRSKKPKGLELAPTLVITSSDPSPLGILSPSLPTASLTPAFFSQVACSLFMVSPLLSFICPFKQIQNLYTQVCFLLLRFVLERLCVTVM
How it was run: as §1

ETV2 = target: T10, ETV2 (Homo sapiens, UniProt O00321 1-342); settings: protein: recombinant; tags: N-terminal GST; dsDNA, one strand shown
T10 sequence: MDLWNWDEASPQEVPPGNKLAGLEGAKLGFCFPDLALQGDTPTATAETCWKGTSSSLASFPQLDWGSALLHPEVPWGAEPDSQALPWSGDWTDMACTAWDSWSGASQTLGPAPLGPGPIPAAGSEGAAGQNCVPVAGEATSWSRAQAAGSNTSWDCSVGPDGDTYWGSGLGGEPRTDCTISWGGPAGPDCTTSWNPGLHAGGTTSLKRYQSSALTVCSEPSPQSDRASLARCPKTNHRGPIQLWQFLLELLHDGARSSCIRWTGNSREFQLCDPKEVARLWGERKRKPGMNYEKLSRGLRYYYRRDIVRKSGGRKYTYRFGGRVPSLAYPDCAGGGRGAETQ
How it was run: as §1

ELF3 = target: T11, ELF3 (Homo sapiens, UniProt P78545 1-371); settings: protein: recombinant; tags: N-terminal GST; dsDNA, one strand shown
T11 sequence: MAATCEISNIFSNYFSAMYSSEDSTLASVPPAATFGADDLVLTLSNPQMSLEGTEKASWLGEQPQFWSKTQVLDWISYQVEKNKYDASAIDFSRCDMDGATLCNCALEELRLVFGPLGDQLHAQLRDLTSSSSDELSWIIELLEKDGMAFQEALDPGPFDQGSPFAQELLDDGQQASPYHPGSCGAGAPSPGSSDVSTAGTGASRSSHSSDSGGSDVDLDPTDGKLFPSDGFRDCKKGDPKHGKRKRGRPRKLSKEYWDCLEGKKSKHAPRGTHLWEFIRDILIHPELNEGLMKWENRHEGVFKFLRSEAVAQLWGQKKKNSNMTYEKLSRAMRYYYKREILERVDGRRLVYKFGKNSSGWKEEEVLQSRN
How it was run: as §1

CRX = CRX (Homo sapiens, UniProt O43186 1-299); settings: protein: recombinant; tags: N-terminal GST; dsDNA, one strand shown
How it was run: as §1

ETV1 = ETV1 (Homo sapiens, UniProt P50549 1-477); settings: protein: recombinant; tags: N-terminal GST; dsDNA, one strand shown
How it was run: as §1

Chain of ELF4 (Q99607 whole entry): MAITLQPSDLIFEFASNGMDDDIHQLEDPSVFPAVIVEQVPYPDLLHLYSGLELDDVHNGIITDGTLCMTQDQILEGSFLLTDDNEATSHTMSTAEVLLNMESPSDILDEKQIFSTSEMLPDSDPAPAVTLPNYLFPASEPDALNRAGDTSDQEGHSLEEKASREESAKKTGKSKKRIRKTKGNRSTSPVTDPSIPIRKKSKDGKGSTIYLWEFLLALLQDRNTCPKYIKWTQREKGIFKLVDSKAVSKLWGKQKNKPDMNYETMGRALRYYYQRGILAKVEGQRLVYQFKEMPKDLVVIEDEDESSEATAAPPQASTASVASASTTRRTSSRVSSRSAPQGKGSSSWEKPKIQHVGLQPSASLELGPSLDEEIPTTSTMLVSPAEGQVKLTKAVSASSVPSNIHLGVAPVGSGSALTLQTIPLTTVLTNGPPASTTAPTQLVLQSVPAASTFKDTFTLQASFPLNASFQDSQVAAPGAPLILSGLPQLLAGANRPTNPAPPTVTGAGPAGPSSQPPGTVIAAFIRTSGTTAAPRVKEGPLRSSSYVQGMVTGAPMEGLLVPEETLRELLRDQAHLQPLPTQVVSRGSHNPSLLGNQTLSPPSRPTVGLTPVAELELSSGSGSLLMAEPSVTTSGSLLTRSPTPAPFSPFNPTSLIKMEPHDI
Chain of ELF1 (P32519 whole entry): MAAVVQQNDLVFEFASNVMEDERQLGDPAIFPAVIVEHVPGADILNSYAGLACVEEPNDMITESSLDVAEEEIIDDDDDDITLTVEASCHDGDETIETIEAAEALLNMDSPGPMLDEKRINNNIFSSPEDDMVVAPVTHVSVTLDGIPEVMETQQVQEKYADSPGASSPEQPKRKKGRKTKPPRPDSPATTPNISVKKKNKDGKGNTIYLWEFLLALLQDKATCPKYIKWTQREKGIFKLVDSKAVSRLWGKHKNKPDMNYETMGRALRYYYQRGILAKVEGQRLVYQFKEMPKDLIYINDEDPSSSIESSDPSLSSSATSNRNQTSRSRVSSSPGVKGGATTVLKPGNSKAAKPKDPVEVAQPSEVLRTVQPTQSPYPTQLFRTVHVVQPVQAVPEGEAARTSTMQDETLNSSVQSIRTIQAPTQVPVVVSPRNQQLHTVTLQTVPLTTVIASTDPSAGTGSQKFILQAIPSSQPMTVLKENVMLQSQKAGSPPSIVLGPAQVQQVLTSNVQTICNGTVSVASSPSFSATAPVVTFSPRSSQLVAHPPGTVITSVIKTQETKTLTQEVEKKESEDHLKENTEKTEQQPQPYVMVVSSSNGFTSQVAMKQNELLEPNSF
Chain of SPIB (Q01892 whole entry): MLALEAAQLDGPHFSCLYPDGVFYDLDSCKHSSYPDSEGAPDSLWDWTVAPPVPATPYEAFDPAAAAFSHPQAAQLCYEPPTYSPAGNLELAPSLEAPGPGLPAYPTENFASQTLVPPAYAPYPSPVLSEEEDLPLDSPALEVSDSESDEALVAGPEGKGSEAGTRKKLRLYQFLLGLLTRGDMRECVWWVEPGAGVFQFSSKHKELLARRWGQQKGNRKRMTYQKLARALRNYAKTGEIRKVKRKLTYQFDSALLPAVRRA
Chain of CRX (O43186 whole entry): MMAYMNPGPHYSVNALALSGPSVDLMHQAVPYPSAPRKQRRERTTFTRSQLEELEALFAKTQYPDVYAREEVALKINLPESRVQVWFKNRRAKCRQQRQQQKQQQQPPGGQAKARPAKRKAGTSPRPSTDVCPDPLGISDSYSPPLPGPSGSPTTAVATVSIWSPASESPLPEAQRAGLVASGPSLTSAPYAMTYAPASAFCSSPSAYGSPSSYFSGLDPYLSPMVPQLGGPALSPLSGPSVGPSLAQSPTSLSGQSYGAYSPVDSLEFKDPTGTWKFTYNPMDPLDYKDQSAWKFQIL
Chain of ETV1 (P50549 whole entry): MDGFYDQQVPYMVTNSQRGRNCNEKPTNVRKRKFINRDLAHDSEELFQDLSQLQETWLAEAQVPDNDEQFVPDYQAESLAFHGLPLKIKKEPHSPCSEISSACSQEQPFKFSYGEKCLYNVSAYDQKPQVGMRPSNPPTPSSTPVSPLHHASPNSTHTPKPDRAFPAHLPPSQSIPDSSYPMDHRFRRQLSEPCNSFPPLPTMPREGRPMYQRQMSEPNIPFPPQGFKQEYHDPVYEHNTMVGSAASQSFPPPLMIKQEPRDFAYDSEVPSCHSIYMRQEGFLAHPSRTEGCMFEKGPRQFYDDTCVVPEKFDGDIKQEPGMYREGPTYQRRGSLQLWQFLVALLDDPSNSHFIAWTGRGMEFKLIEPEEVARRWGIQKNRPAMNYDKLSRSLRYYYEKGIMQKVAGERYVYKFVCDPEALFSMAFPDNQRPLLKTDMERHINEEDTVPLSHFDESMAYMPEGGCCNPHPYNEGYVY
Chain of HSF1 (Q00613 whole entry): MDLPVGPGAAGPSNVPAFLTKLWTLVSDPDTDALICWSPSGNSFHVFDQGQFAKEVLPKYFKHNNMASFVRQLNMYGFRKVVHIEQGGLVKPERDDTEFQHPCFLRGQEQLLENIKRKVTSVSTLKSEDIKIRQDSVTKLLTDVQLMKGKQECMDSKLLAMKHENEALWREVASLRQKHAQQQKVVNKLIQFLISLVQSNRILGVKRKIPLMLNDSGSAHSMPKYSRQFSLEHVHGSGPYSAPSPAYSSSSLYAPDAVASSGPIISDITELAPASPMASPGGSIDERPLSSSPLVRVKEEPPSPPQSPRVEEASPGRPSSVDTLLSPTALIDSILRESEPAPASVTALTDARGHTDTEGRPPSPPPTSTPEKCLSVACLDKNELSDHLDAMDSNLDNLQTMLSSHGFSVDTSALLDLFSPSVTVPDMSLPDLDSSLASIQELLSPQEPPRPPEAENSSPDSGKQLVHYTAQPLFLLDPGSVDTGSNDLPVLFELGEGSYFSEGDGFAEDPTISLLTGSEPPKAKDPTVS
Chain of ETV5 (P41161 whole entry): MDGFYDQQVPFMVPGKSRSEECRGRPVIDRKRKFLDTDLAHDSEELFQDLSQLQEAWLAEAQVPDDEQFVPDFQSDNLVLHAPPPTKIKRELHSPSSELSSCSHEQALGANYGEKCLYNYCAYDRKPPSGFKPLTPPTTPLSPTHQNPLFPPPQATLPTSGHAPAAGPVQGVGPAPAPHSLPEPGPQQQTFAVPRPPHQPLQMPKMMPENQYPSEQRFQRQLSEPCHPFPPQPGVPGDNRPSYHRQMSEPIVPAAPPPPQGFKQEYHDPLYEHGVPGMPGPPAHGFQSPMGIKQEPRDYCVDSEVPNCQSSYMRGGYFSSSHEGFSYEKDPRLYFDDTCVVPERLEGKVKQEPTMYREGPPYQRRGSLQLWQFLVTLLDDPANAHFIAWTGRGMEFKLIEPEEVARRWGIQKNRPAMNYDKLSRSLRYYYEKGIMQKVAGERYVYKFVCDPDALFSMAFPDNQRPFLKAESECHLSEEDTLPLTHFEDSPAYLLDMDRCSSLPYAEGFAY

Sequence: AATAAA
- binding signal (FLI1): 1.2 fold enrichment (6-mer frequency, TF over GST control)
- binding signal (ELK1): 1.2 fold enrichment (6-mer frequency, TF over GST control)
- binding signal (GABPA): 1.27 fold enrichment (6-mer frequency, TF over GST control)
- binding signal (ERG): 1.21 fold enrichment (6-mer frequency, TF over GST control)
- binding signal (ELF1): 1.27 fold enrichment (6-mer frequency, TF over GST control)
- binding signal (EHF): 1.25 fold enrichment (6-mer frequency, TF over GST control)
- binding signal (SPI1): 1.32 fold enrichment (6-mer frequency, TF over GST control)
- binding signal (SPIB): 1.26 fold enrichment (6-mer frequency, TF over GST control)
- binding signal (ELK3): 1.27 fold enrichment (6-mer frequency, TF over GST control)
- binding signal (FEV): 1.22 fold enrichment (6-mer frequency, TF over GST control)
- binding signal (ETV5): 1.31 fold enrichment (6-mer frequency, TF over GST control)
- binding signal (HSF1): 1.42 fold enrichment (6-mer frequency, TF over GST control)
- binding signal (SPIC): 1.26 fold enrichment (6-mer frequency, TF over GST control)
- binding signal (ELF4): 1.29 fold enrichment (6-mer frequency, TF over GST control)
- binding signal (ELK4): 1.28 fold enrichment (6-mer frequency, TF over GST control)
- binding signal (ETV2): 1.21 fold enrichment (6-mer frequency, TF over GST control)
- binding signal (ELF3): 1.31 fold enrichment (6-mer frequency, TF over GST control)
- binding signal (CRX): 1.57 fold enrichment (6-mer frequency, TF over GST control)
- binding signal (ETV1): 1.23 fold enrichment (6-mer frequency, TF over GST control)
